{"source": "PubChem BioAssay AID686979", "about": "(National Center for Advancing Translational Sciences (NCATS), 2013)", "note": "The whole screen tested about 420,000 compounds, of which about 50,000 (12%) were called active. Roughly 26% stayed inconclusive and do not appear here. The sample as a whole holds a higher share of actives than the screen did. Unmarked numbers belong to inactive results. Calls come from the whole dose curve; as a rule, active = well fitted inhibition curve with a large enough effect; inconclusive = small, poorly fitted or top-dose-only effect; inactive = flat fitted curve, though single readings scatter. % is set by controls: 0 for no effect and ±100 for the full control effect; potency is the fitted concentration of half-maximal effect."}
{"assay": "qHTS for Inhibitors of human tyrosyl-DNA phosphodiesterase 1 (TDP1): qHTS in cells in presence of CPT; note: nearly all actives have a fitted effect of over 55% in size", "conditions": "chicken DT40 Tdp1-/-;hTDP1 cells + 20 nM CPT, ATP luminescence, 48 h; series mostly up to 46.2 µM; activity change, negative = growth inhibition: at the top concentration", "summary_of_the_method": "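Cell growth measured by CellTiter-Glo luminescence after a minimum 48 h, 37 C compound exposure with 20 nM CPT in Tdp1-knockout DT40 cells stably expressing hTDP1, seeded 400/well; qHTS titration format.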"}
{"smiles": "COc1cccc(C(=O)NCCS(=O)(=O)NCC2CCCO2)c1", "note": "(configuration not stated)", "activity change, negative = growth inhibition": "1.27%"}
{"smiles": "COc1cc(OC)cc(C(=O)NC(C(=O)N2CCC2)C(C)C)c1", "note": "(configuration not stated)", "activity change, negative = growth inhibition": "-15.4%"}
{"smiles": "CC(Sc1nnc(-c2cccs2)n1C1CC1)C(=O)NCC1CCCO1", "note": "(configuration not stated)", "activity change, negative = growth inhibition": "-10.3%"}
{"smiles": "COc1ccc(OC)c(C(C)NC(=S)Nc2ccc(S(=O)(=O)Nc3ncccn3)cc2)c1", "note": "(configuration not stated)", "activity change, negative = growth inhibition": "3.28%"}
{"smiles": "CSCCC(C(=O)NC1=NCCS1)N1C(=O)c2ccccc2C1=O", "note": "(configuration not stated)", "activity change, negative = growth inhibition": "0.803%"}
{"smiles": "CN(C)NC(=O)c1csnc1-c1c(Cl)cccc1Cl", "activity change, negative = growth inhibition": "6.02%"}
{"smiles": "O=C(CN1C(=O)c2ccccc2S1(=O)=O)NC1CCCCC1", "activity change, negative = growth inhibition": "1.06%"}
{"smiles": "C=CCNC(=O)COc1coc(CN2CCN(Cc3ccccc3)CC2)cc1=O", "activity change, negative = growth inhibition": "2.71%"}
{"smiles": "CSc1ccc(CN(C)CC(=O)NCc2ccc(F)cc2)cc1", "activity change, negative = growth inhibition": "-1.99%"}
{"smiles": "O=C(CN1C(=O)c2ccc([N+](=O)[O-])cc2C1=O)Nc1nnc(C2CC2)s1", "activity change, negative = growth inhibition": "17%"}
{"smiles": "CCCc1nnc(SCC(=O)Nc2ccc(C(=O)OCC)cc2)o1", "Potency": "23.1 µM (active)"}
{"smiles": "CCc1ccc(NC(=O)Cn2nc(C)c([N+](=O)[O-])c2C)cc1", "activity change, negative = growth inhibition": "-26%"}
{"smiles": "COc1ccc(CCNC(=O)CN2C(=O)COc3ccc(S(=O)(=O)N4CCCC4)cc32)cc1OC", "activity change, negative = growth inhibition": "-11%"}
{"smiles": "CN(C)C(=O)c1cccc(-c2cnc3c(NC=O)cc(-c4ccc(F)cc4)cn23)c1", "Potency": "6.51 µM (active)"}
{"smiles": "CN1C(=O)c2cccc3c(N)ccc(c23)C1=O", "activity change, negative = growth inhibition": "-22.8%"}
{"smiles": "COc1ccc2c(CC(=O)OCC(=O)NC(N)=O)coc2c1", "activity change, negative = growth inhibition": "-2.76%"}
{"smiles": "Cc1nc(SCC(=O)Nc2ccc(C(=O)O)cc2)n[nH]1", "activity change, negative = growth inhibition": "9.68%"}
{"smiles": "CC(=O)c1ccc(F)c(-c2cc(C)cc3c2OC(CNC(=O)Cc2c[nH]c4ccccc24)C3)c1", "note": "(configuration not stated)", "activity change, negative = growth inhibition": "11.9% [at 9.04 µM]"}
{"smiles": "C=CCn1c(COc2cccc3cccnc23)nnc1SCC(=O)OC", "activity change, negative = growth inhibition": "-14.3%"}
{"smiles": "COc1ccc(-c2cc(C(=O)N(C)Cc3ccc(OC)c(OC)c3OC)c3ccccc3n2)cc1OC", "Potency": "16.4 µM (active)"}
{"smiles": "CN(Cc1ccccc1F)C(=O)C(Cc1ccccc1)NC(=O)c1ccccc1", "note": "(configuration not stated)", "Potency": "29.1 µM (active)"}
{"smiles": "CCN(CC(=O)NCc1ccc(Cl)cc1)C(=O)CSc1ccccc1", "activity change, negative = growth inhibition": "-16.6%"}
{"smiles": "CCOc1ccc(C(CC(=O)O)NC(=O)COc2ccccc2)cc1", "note": "(configuration not stated)", "activity change, negative = growth inhibition": "-2.55%"}
{"smiles": "Cn1c(=O)c2c(nc(SCC(=O)Nc3ccc(F)cc3)n2Cc2ccccc2)n(C)c1=O", "Potency": "4.61 µM (active)"}
{"smiles": "CN=C1SC(CC(=O)Nc2ccc(C(=O)O)cc2)C(=O)N1C", "note": "(configuration not stated)", "activity change, negative = growth inhibition": "-17.1%"}
{"smiles": "COc1cc(Nc2nc3ccc(Cl)cc3n3cnnc23)cc(OC)c1OC", "Potency": "20.6 µM (active)"}
{"smiles": "CCc1ccc(-n2nc(C)c3c(C)cc(=O)n(CC(=O)Nc4ccc(F)cc4C)c32)cc1", "activity change, negative = growth inhibition": "-9.33%"}
{"smiles": "O=C(CCNC(=O)c1ccc([N+](=O)[O-])cc1)NC1CCCCC1", "activity change, negative = growth inhibition": "-24.5%"}
{"smiles": "O=C(Nc1ccc(OCCO)cc1)c1csc([C@H]2C[C@H](O)[C@@H](CO)O2)n1", "activity change, negative = growth inhibition": "-18%"}
{"smiles": "Cc1ccc(S(=O)(=O)N2CCOCC2)cc1C(=O)NC(=S)N(Cc1ccccc1)C(C)C", "activity change, negative = growth inhibition": "6.11%"}
{"smiles": "Cc1cc(C)c2c(Cn3ccnc3)cc(=O)oc2c1", "activity change, negative = growth inhibition": "13.7%"}
{"smiles": "Cc1cc(Nc2ccccc2)nc(N)n1", "activity change, negative = growth inhibition": "-5.5%"}
{"smiles": "CC1=CC(C)(C)NC(=S)N1c1ccccc1", "Potency": "20.6 µM (active)"}
{"smiles": "Cn1c(SCC(=O)C(C)(C)C)nnc1-c1ccccn1", "activity change, negative = growth inhibition": "-0.85%"}
{"smiles": "Cc1ccc(S(=O)(=O)N/N=C\\c2cc3c(cc2[N+](=O)[O-])OCO3)cc1", "Potency": "10.3 µM (active)"}
{"smiles": "C=CCNc1cnn(-c2ccc(C)cc2)c(=O)c1Cl", "activity change, negative = growth inhibition": "7.55%"}
{"smiles": "COc1ccc(/C=N/NC(=O)c2ccncc2)cc1CN1CCCc2ccccc21", "activity change, negative = growth inhibition": "-7.33%"}
{"smiles": "O=C(N/N=C/c1c[nH]c2ccccc12)c1ccccc1O", "activity change, negative = growth inhibition": "11.7%"}
{"smiles": "Cc1ccc(C(=O)Oc2coc(CSc3nnc(NC(=O)c4cccs4)s3)cc2=O)cc1C", "activity change, negative = growth inhibition": "-13.4%"}
{"smiles": "CC1CC(C)CN(S(=O)(=O)c2cccc(C(=O)N3C(=O)c4cccc(N)c4C3=O)c2)C1", "note": "(configuration not stated)", "activity change, negative = growth inhibition": "5.09%"}
{"smiles": "COc1ccc(OC)c(NC(=O)c2ccc3c(c2)CCN3S(C)(=O)=O)c1", "activity change, negative = growth inhibition": "-16.5%"}
{"smiles": "O=C(c1ccco1)N1CCN(C(=S)Nc2cc(F)cc(F)c2)CC1", "activity change, negative = growth inhibition": "-16.4%"}
{"smiles": "CC(=O)Nc1cc(C(=O)NCc2ccc(F)cc2Cl)ccc1Sc1ccc(Cl)cc1", "Potency": "20.6 µM (active)"}
{"smiles": "O=C(CCS(=O)(=O)c1cc(Br)cc2c1N(C(=O)C1CC1)CC2)Nc1ccc(Br)cc1F", "activity change, negative = growth inhibition": "12.1%"}
{"smiles": "O=C(O)CN(Cc1ccco1)S(=O)(=O)c1ccc(F)cc1", "activity change, negative = growth inhibition": "2.84%"}
{"smiles": "COc1ccc(CN2CCOc3c(cc(-c4ncc(C(F)(F)F)cc4Cl)cc3OCC3CCCO3)C2)c(O)c1", "note": "(configuration not stated)", "activity change, negative = growth inhibition": "-9.5%"}
{"smiles": "CCCNC(=O)C(=O)Nc1cc2c3c(c1)CCC(=O)N3CCC2", "activity change, negative = growth inhibition": "-0.193%"}
{"smiles": "CCCCn1c(N)c(N(CC(C)C)C(=O)C2CSC3(C)CCC(=O)N23)c(=O)[nH]c1=O", "note": "(configuration not stated)", "activity change, negative = growth inhibition": "-2.75%"}
{"smiles": "O=C(NC(=S)NC1CCSC1=O)c1ccccc1F", "note": "(configuration not stated)", "activity change, negative = growth inhibition": "5.66%"}
{"smiles": "Cc1ccc(S(=O)(=O)c2cc3c(=O)n4cccc(C)c4nc3n(CCc3ccccc3)c2=N)cc1C", "activity change, negative = growth inhibition": "0.286%"}
{"smiles": "O=C(CNC(=O)c1cccnc1)N/N=C/c1cc(Br)c(O)c(Br)c1", "activity change, negative = growth inhibition": "-5.42%"}
{"smiles": "COc1ccc(C(=O)NCCSc2ccccc2C)cc1", "activity change, negative = growth inhibition": "-12.7%"}
{"smiles": "O=c1c(-c2cccc(Cl)c2)c[nH]n1-c1ccccc1", "activity change, negative = growth inhibition": "7.4%"}
{"smiles": "CCCCNC(=S)N/N=C1\\CCCCc2ccccc21", "Potency": "23.1 µM (active)"}
{"smiles": "COCC1CCCCN1C(=O)c1cc(COc2ccc(C)c(C)c2)on1", "note": "(configuration not stated)", "Potency": "20.6 µM (active)"}
{"smiles": "O=c1nc(NO)ccn1C1CCCO1", "note": "(configuration not stated)", "activity change, negative = growth inhibition": "-3.51%"}
{"smiles": "CCN(CC)C(=O)C1=C(C)N(Cc2ccc(F)cc2)C(=O)C(CC(=O)NCc2cccc3ccccc23)C1", "note": "(configuration not stated)", "activity change, negative = growth inhibition": "-26%"}
{"smiles": "Cc1ccc(NC(=O)c2cccnc2C(=O)Nc2ccc(C)cc2)cc1", "activity change, negative = growth inhibition": "-2.57%"}
{"smiles": "Cc1ccc(Cl)cc1NC(=O)C1CCN(S(C)(=O)=O)CC1", "Potency": "6.51 µM (active)"}
{"smiles": "CC(=O)C[C@@H]1OC[C@H](CO)N1S(=O)(=O)c1ccc(C)cc1", "activity change, negative = growth inhibition": "-5.46%"}
{"smiles": "O=C(NCC(=O)N1CCN(c2ccccc2F)CC1)c1cccs1", "activity change, negative = growth inhibition": "4.7%"}
{"smiles": "COc1cc(C(=O)Nc2ccc(-n3c(C)nc4ccccc4c3=O)cc2)cc(OC)c1OC", "Potency": "16.4 µM (active)"}
{"smiles": "COCCNc1ncnc2c1nc1n2CCCC1", "activity change, negative = growth inhibition": "-12.6%"}
{"smiles": "Cc1cc(OC(C)C(=O)Nc2ccc(S(=O)(=O)Nc3onc(C)c3C)cc2)cc(C)c1Cl", "note": "(configuration not stated)", "activity change, negative = growth inhibition": "5.33%"}
{"smiles": "O=C(N/N=C\\c1ccc(Br)cc1)c1ccc(Cn2cccn2)o1", "activity change, negative = growth inhibition": "-10.9%"}
{"smiles": "N#CCCC(C#N)(c1cccnc1)N1CCOCC1", "note": "(configuration not stated)", "activity change, negative = growth inhibition": "2.23%"}
{"smiles": "CC(C)Cn1c(=O)c2ccccc2n2c(CCC(=O)N3CCN(c4cccc(Cl)c4)CC3)nnc12", "Potency": "10.3 µM (active)"}
{"smiles": "CC(C)CNS(=O)(=O)c1ccc(C(=O)Nc2ccc3c(c2)OCO3)cc1", "activity change, negative = growth inhibition": "9.38%"}
{"smiles": "O=C(c1cn2ccccc2n1)N1CCc2c([nH]c3ccccc23)C1c1ccccn1", "note": "(configuration not stated)", "activity change, negative = growth inhibition": "-7.37%"}
{"smiles": "Cc1nn(-c2ccccc2)c(Cl)c1/C=N/NC(=O)c1nn(C)cc1[N+](=O)[O-]", "activity change, negative = growth inhibition": "-5.46%"}
{"smiles": "Cc1ccc(OC(=O)CSc2nnc(-c3cccs3)o2)cc1", "activity change, negative = growth inhibition": "1.42%"}
{"smiles": "CCOc1ccc(OCCSc2nc3ccccc3n2CC(=O)O)cc1", "activity change, negative = growth inhibition": "-13.1%"}
